# An excerpt weighted towards active compounds, which were near 0.6% of everything screened.
# Mac1 fbg enh – increases human CD11b/CD18 adhesion to fibrinogen; K562 CD11b/CD18 adhesion to fibrinogen, ATPlite luminescence; AID 1499; 93,000 tested, 0.07% active; activation, % at 10 µM;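 active means 10 µM primary screen giving 50% or more activity, confirmed by 40% or more on retest at that dose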
# WNV NS2B-NS3 inh – blocks West Nile virus NS2B-NS3 protease activity. P06935. WNV NS2B-NS3 protease, fluorogenic substrate Ex360/Em465; hits give low values. z-score (concentration not given with the values). 65,000 tested, 0.18% active; in the data active means z-score below about -3
# Target sequence (P06935 1371-1501 limits assumed): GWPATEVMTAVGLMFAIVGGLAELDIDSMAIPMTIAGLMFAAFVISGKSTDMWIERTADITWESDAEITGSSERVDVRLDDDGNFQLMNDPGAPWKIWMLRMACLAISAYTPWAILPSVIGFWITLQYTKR
# Target sequence (P06935 1502-1679 limits assumed): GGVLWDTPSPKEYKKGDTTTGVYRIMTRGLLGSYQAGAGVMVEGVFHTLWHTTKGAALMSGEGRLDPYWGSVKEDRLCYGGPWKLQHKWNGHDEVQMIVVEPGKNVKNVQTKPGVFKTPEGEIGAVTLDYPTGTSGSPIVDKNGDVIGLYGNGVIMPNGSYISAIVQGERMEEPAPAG
# CD11b adhes inh – inhibitors of human CD11b/CD18 binding to fibrinogen; P05107+P11215; K562 CD11b/CD18 adhesion to fibrinogen, ATPlite luminescence; Mn2+ added to activate the integrin; inhibition, % at 10 µM; 93,000 tested, 0.54% active;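 active means primary inhibition of 50% or more at 10 µM, then 40% or more on retest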
# The depositor's hits bear a star; · = not tested or not shown.
SMILES,Mac1 fbg enh,WNV NS2B-NS3 inh,CD11b adhes inh
CN1CCN(C(c2cccc(C(F)(F)F)c2)c2nnnn2Cc2ccccc2)CC1 (configuration not stated),-2.5,1.08,-2.1
O=C(NCc1ccccn1)c1ccc(CNS(=O)(=O)c2ccc(F)cc2)cc1,-2.1,·,-4.9
CCN=c1scc(-c2ccc3c(c2)NC(=O)CO3)n1N=C1CCCC1,-8.1,-1.03,97.5*
CCCCn1c(NC(=O)c2ccccc2)c(C#N)c2nc3ccccc3nc21,-10.1,0.43,99.3*
Cc1nc(Nc2nc(=O)c3ccccc3n2C)nc2c(C)cccc12,·,-0.53,·
N#CC1(C#N)CC(C=O)=C(N)C1(C#N)CC(=O)C12CC3CC(CC(C3)C1)C2 (configuration not stated),-0.1,·,6.7
CN1CCC(OC(=O)COc2ccc(C(C)(C)C)cc2)CC1,-1.3,0.85,-7.4
CSc1nc2ccc(S(=O)(=O)N(C)C)cc2s1,-3.6,·,-5.6
CC(C)=C(C#N)c1nc2ccccc2s1,1.8,0.39,-26.1
COc1ccccc1N=c1scc(-c2ccc3c(c2)NC(=O)CO3)n1CC1CCCO1 (configuration not stated),-0.4,-1.76,3.9
O=c1c(C(c2ccccc2)c2c(O)sc3ccccc3c2=O)c(O)sc2ccccc12,-6.4,·,91.7*
COc1ccc(NC(=S)NCc2ccc(S(N)(=O)=O)cc2)c(OC)c1,2.4,·,-3.9
CCCOc1ccc(C(=O)O/N=C(\CC)c2ccc(C)cc2)cc1,-6.3,·,83.0
CCc1nnc(NC(=O)c2c(O)c3cccc4c3n(c2=O)CC4)s1,9.1,0.25,3.9
C=C(C)C1CC=C(C)/C(=N\NC(=O)CNc2cccc3ccccc23)C1 (configuration not stated),6.1,·,-12.8
CSc1nc2ccc(NS(=O)(=O)c3ccc(Cl)s3)cc2s1,-11.9,0.35,81.6*
O=C1c2cccc(OCC(=O)N3N=C(c4cccs4)CC3c3ccc(F)cc3)c2CCN1Cc1cccnc1 (configuration not stated),74.6,·,3.8
COc1ccc(Cl)cc1N1Cc2ccccc2C1,47.9,·,-9.4
COc1ccccc1-n1c(=O)oc2ccc(Cl)cc2c1=O,-12.2,-0.41,96.0*
COc1ccc(-n2c(NC(=O)c3ccc(Br)o3)c(C#N)c3nc4ccccc4nc32)cc1,-11.4,·,90.1*
Cc1ccc(S(=O)(=O)Nc2ccc3nc(C)sc3c2)cc1,-7.6,·,46.8
Cc1ccc(Oc2nccc(-c3ccc(Cl)cc3)n2)cc1,1.2,·,-12.9
O=C(CSc1ccccc1)Nc1ccncc1,-4.8,0.27,-3.1
COc1ccc(-n2c(C)cc(C(=O)CN3C(=O)c4ccccc4C3=O)c2C)cc1,-0.4,·,23.4
Cc1cc(N2CCN(S(=O)(=O)c3ccc(Cl)cc3)CC2)c2ccccc2n1,-8.4,-0.65,85.3*
SMILES,Mac1 fbg enh,WNV NS2B-NS3 inh,CD11b adhes inh
Cc1cc(C)n(-c2cc(N3CCN(S(=O)(=O)c4ccc(Cl)cc4)CC3)ccc2[N+](=O)[O-])n1,-0.8,·,-2.2
O=C(O)CCN1C(=O)/C(=C/c2ccc(-c3nc4ccccc4s3)o2)SC1=S,85.9,·,64.1*
Cc1cccc(-c2cc(C(=O)NCc3ccccn3)c3ccccc3n2)c1,0.6,·,12.2
Cc1cccc(N2CCN(C(=O)c3cc4c(=O)n(C)c5ccccc5c4n3C)CC2C)c1 (configuration not stated),-2.6,-2.19,5.6
Fc1ccc(CSc2nc3ccccc3[nH]2)c2ccccc12,-8.2,·,77.4*
Cc1cc(/C=N/n2cnnc2)c(C)n1-c1ccc(OCc2ccc(F)cc2)cc1,0.4,-0.64,11.3
COc1ccc(NC(=O)c2ccccn2)cc1,-4.6,·,27.6
CC(NC(=O)Nc1nnc(C(F)(F)F)s1)(C(F)(F)F)C(F)(F)F,-6.8,0.41,99.4*
Cc1csc2nc(CNC(=O)C3CC=CCC3C(=O)O)cn12 (configuration not stated),-1.9,-4.32*,-17.5
COc1ccc(N/N=C(/C#N)S(=O)(=O)c2nsc(C)c2C#N)cc1,0.6,·,2.6
COC(=O)c1ccc(COC(=O)c2ccc(-n3cnnn3)cc2)o1,-0.1,1.67,8.7
CN(C)/C=C(/C#N)C(=O)c1cccc(Oc2ccc(C(C)(C)C)cc2)c1,-7.5,·,82.4*
COc1ccc(-n2c(C)cc(C(=O)COC(=O)Cn3cnc4ccccc43)c2C)cc1,-8.9,0.37,97.1*
O=C(c1cc2ccccc2oc1=O)N1CCN(c2ccc(N3CCOCC3)nn2)CC1,3.4,-4.02*,-27.5
Cc1ccccc1NC1=C/C(=N\S(=O)(=O)c2cccs2)c2ccccc2C1=O,-5.9,·,26.1
Cc1cc(C(=O)CSc2nnc(-c3ccco3)o2)c(C)n1CC1COc2ccccc2O1 (configuration not stated),1.9,-0.65,6.0
Cc1snc(S(=O)(=O)/C(C#N)=N/Nc2cccc(C(F)(F)F)c2)c1C#N,-6.4,·,89.9*
Cc1ccc(-c2c3c(=O)n(C)c(=O)n(C)c3c3c(C)cc(C)nn23)cc1,·,0.72,·
CCc1cccc(CC)c1NC(=O)COC(=O)c1ccccc1-c1nc2ccccc2s1,2.2,·,-7.4
COCC(C)n1c(-c2ccc3c(c2)NC(=O)CO3)csc1=Nc1ccc(OC(F)F)cc1 (configuration not stated),-9.8,·,96.2*
COc1ccccc1C1C2=C(N=C3SCC(=O)N31)c1ccccc1CC2 (configuration not stated),-3.8,-0.68,7.6
Cc1cccc(C(=O)NNC(=O)c2ccc(Cl)cc2)c1O,-3.7,·,-36.0
O=[N+]([O-])c1cc(-c2nnc(C34CC5CC(CC(C5)C3)C4)o2)cc([N+](=O)[O-])c1,2.1,·,-6.6
CC(NC(=O)Nc1nnc(C(F)(F)F)s1)N1C(=O)C2C3C=CC(C3)C2C1=O (configuration not stated),·,-1.2,·
Cc1sc2ncnc(N(C)Cc3cccs3)c2c1C,0.5,·,33.6
SMILES,Mac1 fbg enh,WNV NS2B-NS3 inh,CD11b adhes inh
O=C(CCS(=O)(=O)Cc1ccccc1)NCC1CCCO1 (configuration not stated),2.0,-0.48,-12.4
COC(=O)c1ccc(/C(O)=C(\C#N)c2nc3ccccc3s2)cc1,-9.7,1.08,103.1*
C/C(=N\OC(=O)c1ccc(OC(C)C)cc1)c1ccc(C)c(C)c1,-5.8,·,65.6*
CCCCOc1ccc(C(=O)Nc2ccncc2)cc1,-8.7,-0.87,96.1*
Cc1cc(OCC(=O)NCC(C)C)cc(C)c1Br,-2.9,·,11.9
CCC(Sc1nnc(-c2ccc(C)c(Cl)c2)n1CC)C(=O)Nc1nccs1 (configuration not stated),-4.1,-0.31,55.6*
Cc1cc(/C=N/n2cnnc2)c(C)n1-c1ccc(OCc2ccc(Cl)cc2Cl)cc1,-7.7,·,99.2*
CCn1c2ccccc2c2nc3cc(S(=O)(=O)N4CCOCC4)ccc3nc21,-3.8,-0.34,57.4*
CN(CC(=O)Nc1ccncc1)S(=O)(=O)c1ccc(Br)cc1,-3.0,·,-4.5
COc1ccc(CCNC(=O)c2cc3ccccn3n2)c(OC)c1OC,-2.0,0.57,-0.6
O=C(COC(=O)c1ccc(CSc2ccc(Cl)cc2)cc1)Nc1ccccc1,-6.4,·,-6.8
CCN1CCN(c2ccc(-n3c(C)nc4c(cnn4-c4ccccc4Cl)c3=O)cc2)CC1,·,0.47,·
Cc1ccc(NC(=O)CCn2cccc2)cc1Cl,-0.2,-1.03,-4.8
CCOC(=O)c1sc(NC(=O)CSc2ccccn2)c(C#N)c1C,58.1,0.14,3.2

# Screening data as filed in PubChem.
